Data reported in PubChem BioAssay (NCATS).
Inconclusive results are not listed. Activity calls are given as the source filed them. The call rests on the fitted dose curve; in most records, active means well fitted curve in the direction sought with a large enough effect; inconclusive means small, poorly fitted or top-dose-only effect, or another doubt; inactive means no such curve, though single readings can be large; an effect the other way counts as inactive or inconclusive.

Assays:
[1] = P-glycoprotein substrates identified in KB-8-5-11 adenocarcinoma cell line, qHTS therapeutic library screen (AID 1346987); settings: KB-8-5-11 (P-gp overexpressing) viability, CellTiter-Glo, 72 h; series mostly up to 44.5 µM; further: nearly all actives have a fitted effect of over 65% in size
How it was run: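 KB-8-5-11, a colchicine-selected P-gp-overexpressing KB-3-1 subline, was grown without colchicine for the assay. Cells were seeded at 500 cells/well, dosed in concentration-response and incubated 72 h at 37 degree C, 5% CO2. Viability was read by CellTiter-Glo luminescence.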

[2] = system: Zika virus NS2B-NS3 protease (unlinked complex); experiment: Primary screen GU Rhodamine qHTS for Zika virus inhibitors: Unlinked NS2B-NS3 protease assay (AID 1347159); settings: Recombinant ZIKV NS2B-NS3 protease, Rhodamine110 substrate fluorescence; series mostly up to 107 µM; further: nearly all actives have a fitted effect of over 60% in size
How it was run: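 A qHTS format was used, with compound concentrations ranging up to 114 microM. Each compound was preincubated with 25 nM NS2B-NS3 protease, and the substrate was then added at 1.5 microM. Curves were fitted with a 4-parameter Hill model.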

[3] = system: Zika virus NS2B-NS3 protease (linked construct); experiment: Primary screen NINDS Rhodamine qHTS for Zika virus inhibitors (AID 1347160); settings: purified NS2B-NS3 protease, Rhodamine110 substrate fluorescence; series mostly up to 33.1 µM; further: nearly all actives have a fitted effect of over 55% in size
How it was run: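 Kinetic fluorescence (Ex 480 nm, Em 540 nm) over 15 min with 1.5 microM Rhodamine110 peptide and 25 nM linked protease.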
On the % scale 0 is the no-effect control and ±100 the full control effect.

CC1(CO)CCCC2(C)C1C(OC(=O)c1ccccc1)CC1C(=O)OCC12O (stereo unspecified)
inactive: Potency [1] | Potency [2] | Potency [3]

CC1=CCC(O)C2(C)CCC3C(C)C(=O)OC3C12 (stereo unspecified)
inactive: Potency [1] | Potency [2] | Potency [3]

Cc1c(C)c(NCC(=O)N(C)C2CCN(Cc3ccc(C(N)=O)cc3)CC2)c(C)c(C)c1N
inactive: Potency [1] | Potency [2] | Potency [3]

C[C@]1(O)CC[C@@H]2C(C(=O)O)=CO[C@@H](O[C@@H]3O[C@H](CO)[C@@H](O)[C@H](O)[C@H]3O)[C@@H]21
inactive: Potency [1] | Potency [2] | Potency [3]

Cc1occc(=O)c1O[C@@H]1O[C@H](CO)[C@@H](O)[C@H](O)[C@H]1O
inactive: Potency [1] | Potency [2] | Potency [3]

COc1cc2nc(=NC(=O)c3cccnc3)n3c(c2cc1OC)NCC3
inactive: Potency [1] | Potency [2] | Potency [3]

CC(C)(O)C1CCC2(C)CCCC(C)(O)C2C1 (stereo unspecified)
inactive: Potency [1] | Potency [2] | Potency [3]

C#CCCCn1cc(-c2cccc3c2N[C@@H](C)CC(=O)N3)cn1
inactive: Potency [1] | Potency [2] | Potency [3]

COc1c(O)cc2c(c1O)C(=O)O[C@H](C)[C@H]2O
inactive: Potency [1] | Potency [2] | Potency [3]

CC(=O)O[C@@H]1[C@H](O[C@@H]2OC[C@](O)(CO)[C@H]2O)[C@@H](O[C@@H]2O[C@@H](C)[C@H](O)[C@@H](O[C@@H]3O[C@H](CO)[C@@H](O)[C@H](O)[C@H]3O)[C@H]2O)[C@H](OC(=O)[C@]23CCC(C)(C)C[C@H]2C2=CCC4[C@@]5(C)C[C@H](O)[C@H](O[C@@H]6O[C@H](C(=O)O)[C@@H](O)[C@H](O)[C@H]6O)[C@@](C)(C(=O)O)C5CC[C@@]4(C)[C@]2(C)CC3)O[C@@H]1C (stereo partly specified)
inactive: outcome [1] inactive [at 9.29 µM] | activity change, negative = inhibition [2] 2.67% [at 19.1 µM] | Potency [3]

O=C(O)Cc1cn([C@@H]2OC[C@@H](O[C@@H]3O[C@H](CO)[C@@H](O)[C@H](O)[C@H]3O)[C@H](O)[C@H]2O[C@@H]2O[C@H](CO)[C@@H](O)[C@H](O)[C@H]2O)c2ccccc12
inactive: Potency [1] | Potency [2] | Potency [3]

COc1ccc(/C=C/C(=O)O[C@@H]2[C@@H](O)[C@@H](O)[C@H](O[C@H]3[C@@H]4C=CO[C@@H](O[C@@H]5O[C@H](CO)[C@@H](O)[C@H](O)[C@H]5O)[C@@H]4[C@@]4(CO)O[C@@H]34)O[C@H]2C)cc1
inactive: Potency [1] | Potency [2] | Potency [3]

CC(=O)O[C@@H]1C(=O)C(C)=C(CCC(C)CC(=O)O)[C@@]2(C)CCCC(C)(C)C12 (stereo partly specified)
inactive: Potency [1] | Potency [2] | Potency [3]

C/C=C/C=C/C(O)=C1/C(=O)[C@]2(C)C3/C(=C(O)/C=C/C=C/C)C(=O)C4(C)C1[C@]1(C)O[C@@]4(O)[C@@]3(C)O[C@@]12O
inactive: Potency [1] | Potency [2] | Potency [3]

C[C@]1(OC(=O)/C=C/c2ccccc2)C[C@@H](O)[C@]2(O)C=CO[C@@H](O[C@@H]3O[C@H](CO)[C@@H](O)[C@H](O)[C@H]3O)[C@@H]21
inactive: Potency [1] | Potency [2] | Potency [3]

CC1=C[C@H](O)[C@H]2C(C)(C)CCC[C@]2(C)[C@@]1(O)CO
inactive: Potency [1] | Potency [2] | Potency [3]

CC(C)=CC[C@H]1O[C@]2(O)C([C@H]3CCC4[C@@]5(C)CC[C@H](O[C@@H]6O[C@H](CO)[C@H](O)[C@H](O[C@@H]7O[C@H](CO)[C@@H](O)[C@H](O)[C@H]7O)[C@H]6O[C@@H]6O[C@@H](C)[C@H](O)[C@@H](O)[C@H]6O)C(C)(C)C5CC[C@@]4(C)[C@]3(C)[C@H]2O)[C@@]1(C)O (stereo partly specified)
inactive: activity change, negative = cytotoxicity [1] 9.26% [at 9.29 µM] | Potency [2] | Potency [3]

CCC(C)C1NC(=O)C2C(C)CCN2C(=O)C(CC(O)CO)OC(=O)CCNC(=O)C(C)N(C)C(=O)C(C(C)C)N(C)C1=O (stereo unspecified)
inactive: Potency [1] | Potency [2] | Potency [3]

CC12CC34CC(O)C5C(CO)(CO)CC(=O)CC5(C)C3CC1C2C4 (stereo unspecified)
inactive: Potency [1] | Potency [2] | Potency [3]

C=C1[C@H](OC(C)=O)[C@H]2[C@@H](OC(C)=O)C(C)C[C@]2(OC(C)=O)C(=O)[C@H](C)/C=C/C(C)(C)C(=O)[C@H](OC(=O)C(C)C)[C@H]1OC(C)=O (stereo partly specified)
inactive: Potency [1] | Potency [2] | Potency [3]

CC1(C)CC[C@]2(C(=O)O[C@@H]3O[C@H](CO[C@@H]4O[C@H](CO)[C@@H](O)[C@H](O)[C@H]4O)[C@@H](O)[C@H](O[C@@H]4O[C@H](CO)[C@@H](O)[C@H](O)[C@H]4O)[C@H]3O)CC[C@]3(C)C(=CCC4[C@@]5(C)CC[C@H](O[C@@H]6OC[C@@H](O)[C@H](O)[C@H]6O)[C@@](C)(C(=O)O)C5CC[C@]43C)[C@@H]2C1 (stereo partly specified)
inactive: activity change, negative = cytotoxicity [1] 2.51% [at 9.29 µM] | Potency [2] | Potency [3]

CC(C)C(O)(CO)CCO[C@@H]1O[C@H](CO[C@H]2OC[C@](O)(CO)[C@H]2O)[C@@H](O)[C@H](O)[C@H]1O (stereo partly specified)
inactive: Potency [1] | Potency [2] | Potency [3]

O=C(OCC1OC(Oc2ccc(O)cc2COC(=O)C2(O)C(O)CCC(=O)C2OC(=O)C2C=CCC2)C(OC(=O)C2C=CCC2)C(O)C1O)C1C=CCC1 (stereo unspecified)
inactive: Potency [1] | Potency [2] | Potency [3]

CC1(C)CC[C@]2(C(=O)O[C@@H]3O[C@H](CO)[C@@H](O)[C@H](O)[C@H]3O)CC[C@]3(C)C(=CCC4[C@@]5(C)C[C@H](O)[C@H](O[C@@H]6O[C@H](C(=O)O)[C@@H](O)[C@H](O)[C@H]6O)[C@@](C)(CO)C5CC[C@]43C)C2C1 (stereo partly specified)
inactive: activity change, negative = cytotoxicity [1] -7.52% [at 9.29 µM] | activity change, negative = inhibition [2] 21.5% [at 19.1 µM] | Potency [3]

C=C1C2(C)CC3C4(C)OC(C5OC56C4=CC(=O)OC6(C)C)C3(C)C13C(=O)OC(C)C3(O)C2=O (stereo unspecified)
inactive: Potency [1] | Potency [2] | Potency [3]

C=C1C(OC(C)=O)CCC2(C)CC3(O)OC(=O)C(C)=C3CC12 (stereo unspecified)
inactive: Potency [1] | Potency [2] | Potency [3]

Cc1c(NC(=O)N2CCOCC2)ccc2c1c1ccccc1n2C(C)C
inactive: Potency [1] | Potency [2] | Potency [3]

CC(=O)OC1CC(C(C)(C)O)OC2CCC3(C)OC4=C(C(=O)C=C5C(C)C(OC(C)=O)C6(C)C(C)OC546)C(O)C3C12C (stereo unspecified)
inactive: Potency [1] | Potency [2] | Potency [3]

CCCCNc1nc(N)c2[nH]c(=O)n(Cc3ccc(OCCN(C)C)nc3)c2n1
inactive: Potency [1] | Potency [2] | Potency [3]

CCCO[C@@H]1O[C@H](CO)[C@@H](O)[C@H](O)[C@H]1O[C@@H]1OC[C@@H](O)[C@H](O)[C@H]1O
inactive: Potency [1] | Potency [2] | Potency [3]

CC1=C2C[C@@]3(C)[C@@H](CCC[C@@H]3C)C[C@@]2(O)OC1=O
inactive: Potency [1] | Potency [2] | Potency [3]

O=C(O)c1cc(O[C@@H]2O[C@H](CO)[C@@H](O)[C@H](O)[C@H]2O)ccc1O
inactive: Potency [1] | Potency [2] | Potency [3]

CC(=O)O[C@H]1C[C@@H](O)C(C)(C)C2C[C@@H](OC(C)=O)[C@@]3(C)C4=CCC(C(CO)CC(O)C5OC5(C)C)[C@]4(C)CCC3[C@]21C (stereo partly specified)
inactive: Potency [1] | Potency [2] | Potency [3]

COc1ccc(C2OCC3C(c4cc(OC)c5c(c4)OCO5)OCC23)cc1OC (stereo unspecified)
inactive: Potency [1] | Potency [2] | Potency [3]

COc1cc(/C=C/C(=O)O[C@@H]2C[C@@](O)(C(=O)O)C[C@@H](O)[C@@H]2O)ccc1O
inactive: Potency [1] | Potency [2] | Potency [3]

COc1cc(/C=C/C(=O)OC[C@H]2O[C@@H](OC3OC=C(C(=O)O)C4C(O)CC(C)(O)C34)[C@H](O)[C@@H](O)[C@@H]2O)cc(OC)c1O (stereo partly specified)
inactive: Potency [1] | Potency [2] | Potency [3]

C=C(CCO)C(=O)OCC1OCC(OC(=O)C(=C)CCO[C@@H]2O[C@H](COC(=O)C(=C)CCO[C@@H]3O[C@H](CO)[C@@H](O)[C@H](O)[C@H]3O)[C@@H](O)[C@H](O)[C@H]2O)C(O)C1O (stereo partly specified)
inactive: Potency [1] | Potency [2] | Potency [3]

COc1c2c(c(C)c3c1C(=O)OC3)OC1(C)CC(O)C34OC(O)(CCC3(C)C1C2)OC4(C)C (stereo unspecified)
inactive: Potency [1] | Potency [2] | Potency [3]

C=C1CCc2occ(C)c2[C@H]2[C@H]1[C@@]13O[C@@]1(C[C@@H](C)[C@H]3OC(C)=O)[C@H]1O[C@@]21C
inactive: Potency [1] | Potency [2] | Potency [3]

C/C=C(\C)C(=O)OC1C2(O)CC3=C4CC(=O)OC(c5ccoc5)C4(C)CCC3C(C)(C2=O)C(C(OC(C)=O)C(=O)OC)C1(C)C (stereo unspecified)
inactive: Potency [1] | Potency [2] | Potency [3]

C=C1C[C@]23C[C@H]1CC[C@H]2[C@]1(C)CC[C@H](O)[C@@](C)(C(=O)O)[C@H]1[C@@H]3C(=O)O
inactive: Potency [1] | Potency [2] | Potency [3]

COC(=O)C(CC1(OC(=O)C(C)C)c2ccccc2N2C(=O)C(C)(C)N(O)C21)n1cnc2ccccc2c1=O (stereo unspecified)
inactive: Potency [1] | Potency [2] | Potency [3]

CNC(=O)c1ccc2c(c1)CCO[C@H]2CCN1CCN(c2ccc(C(N)=O)cc2)CC1
inactive: Potency [1] | Potency [2] | Potency [3]

CC1(C)CCC[C@@]2(C)[C@H]1[C@H](O)C=C(CO)[C@]2(O)CO
inactive: Potency [1] | Potency [2] | Potency [3]

O=C(O)[C@H]1Cc2ccccc2CN1
inactive: activity change, negative = cytotoxicity [1] 6.15% [at 5.11 µM] | activity change, negative = inhibition [2] -0.45% [at 11.5 µM] | activity change, negative = inhibition [3] 20.2% [at 4.91 µM]

Nc1ccc(-n2nc(C(F)(F)F)cc2C(F)(F)F)cc1
inactive: Potency [1] | Potency [2] | Potency [3]

CC(C)=CCC[C@](C)(O[C@@H]1O[C@H](CO[C@@H]2O[C@@H](CO)[C@H](O)[C@H]2O[C@@H]2OC[C@@H](O)[C@H](O)[C@H]2O)[C@@H](O)[C@H](O)[C@H]1O)[C@H]1CC[C@]2(C)[C@@H]1[C@H](O)CC1[C@@]3(C)CC[C@H](O[C@@H]4O[C@H](CO)[C@@H](O)[C@H](O)[C@H]4O[C@@H]4O[C@H](CO)[C@@H](O)[C@H](O)[C@H]4O)C(C)(C)C3CC[C@]12C (stereo partly specified)
inactive: outcome [1] inactive [at 9.29 µM] | activity change, negative = inhibition [2] 0.816% [at 19.1 µM] | outcome [3] inactive [at 10.7 µM]
